About 750 (31%) of roughly 2,400 compounds were called active. The list shows a part of the results. A number with no mark means an inactive call.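 The calls were made as follows: active = median signal gain over dofetilide-blocked control wells reaching their mean plus 3 SD, so readout 1 at least 0; inactive = the rest.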

The results in this text go back to PubChem BioAssay AID1835 (Johns Hopkins Ion Channel Center, 2009).

The target of the assay is Voltage-gated inwardly rectifying potassium channel KCNH2 (Homo sapiens) (UniProt Q12809). The experiment in a line: modulators restoring hERG flux under dofetilide – cell-based, thallium flux, duplicate retest, dofetilide IC70, confirmation (AID 1835). As to conditions: hERG cell line, FluxOR thallium flux, dofetilide-blocked; at 10 µM; hits give high values. For orientation: The hERG channel carries a current that helps repolarise heart muscle cells.
Voltage-gated inwardly rectifying potassium channel KCNH2 (Homo sapiens), sequence (Q12809 whole entry, looked up): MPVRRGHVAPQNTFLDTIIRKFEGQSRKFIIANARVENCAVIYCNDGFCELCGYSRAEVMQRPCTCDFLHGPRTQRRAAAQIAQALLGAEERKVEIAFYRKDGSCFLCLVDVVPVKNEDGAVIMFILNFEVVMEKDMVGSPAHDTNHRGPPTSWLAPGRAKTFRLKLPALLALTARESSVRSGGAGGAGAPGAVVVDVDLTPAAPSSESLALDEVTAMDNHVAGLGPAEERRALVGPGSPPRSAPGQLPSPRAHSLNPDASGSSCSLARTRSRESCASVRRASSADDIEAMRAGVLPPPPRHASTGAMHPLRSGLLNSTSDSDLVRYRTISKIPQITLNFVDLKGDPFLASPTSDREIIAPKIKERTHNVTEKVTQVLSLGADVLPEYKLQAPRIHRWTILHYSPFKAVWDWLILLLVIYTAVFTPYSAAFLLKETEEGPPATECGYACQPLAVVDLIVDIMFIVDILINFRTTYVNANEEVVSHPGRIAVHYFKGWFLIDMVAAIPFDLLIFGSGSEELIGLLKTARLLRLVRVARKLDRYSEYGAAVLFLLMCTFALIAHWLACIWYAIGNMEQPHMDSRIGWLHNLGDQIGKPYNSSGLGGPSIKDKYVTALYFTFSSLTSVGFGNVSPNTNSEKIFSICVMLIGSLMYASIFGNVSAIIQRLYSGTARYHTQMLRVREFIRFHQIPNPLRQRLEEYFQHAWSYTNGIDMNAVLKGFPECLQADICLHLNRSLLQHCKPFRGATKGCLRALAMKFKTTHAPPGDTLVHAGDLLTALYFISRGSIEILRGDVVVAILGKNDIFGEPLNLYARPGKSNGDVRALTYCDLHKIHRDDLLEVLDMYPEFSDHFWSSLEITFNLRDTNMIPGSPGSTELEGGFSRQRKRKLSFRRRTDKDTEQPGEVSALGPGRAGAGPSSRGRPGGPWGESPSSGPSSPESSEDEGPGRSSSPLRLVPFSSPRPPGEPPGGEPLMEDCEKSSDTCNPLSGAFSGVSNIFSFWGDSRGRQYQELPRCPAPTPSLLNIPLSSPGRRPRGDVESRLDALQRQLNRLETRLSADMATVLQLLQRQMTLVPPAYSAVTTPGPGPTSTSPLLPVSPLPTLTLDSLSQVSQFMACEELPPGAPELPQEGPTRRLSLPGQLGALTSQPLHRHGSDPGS
With `Cc1cc(Br)c(NC(=O)COC(=O)C2CC2C)c(Br)c1` (stereo not given), the activity increase over dofetilide control, less the hit threshold was -11%. As to `O=C(Cc1ccc(Cl)cc1)Nc1cccc(-c2nnc(-c3ccco3)o2)c1`, the activity increase over dofetilide control, less the hit threshold is -15%. For the compound `COc1ccc2nc(N=Nc3c(O)ccc4ccccc34)sc2c1`, the activity increase over dofetilide control, less the hit threshold was 31% (active).

Regarding `O=C1C2C3C=CC(C4CC34)C2C(=O)N1/N=C/c1ccc(-c2ccc(F)cc2[N+](=O)[O-])o1` (stereo not given), the activity increase over dofetilide control, less the hit threshold was -1%. The figure for `S=c1[nH]nc(Cc2ccc(Br)cc2)n1/N=C/c1ccc(Cl)cc1` is -5%; for `O=S(=O)(NC(=S)NC1CCCCC1)c1ccc(Cl)cc1` it is 10% (active); for `O=[N+]([O-])c1cccnc1Sc1n[nH]c(-c2ccc(Cl)cc2)n1` it is -14%.

Take `CCN(CC)CCCN1C(=O)c2oc3ccccc3c(=O)c2C1c1cccs1` (stereo not given): the activity increase over dofetilide control, less the hit threshold is 28% (active). As to `Cc1cccc(N2CCN(C(=O)CNC(=O)c3cccc([N+](=O)[O-])c3)CC2)c1C`, the activity increase over dofetilide control, less the hit threshold is 13% (active). The result for `C[n+]1ccccc1COc1ccc(C(C)(C)C)cc1` reads -15%. The result for `Cc1cc(-c2ccccc2)[nH]c(=O)c1S(=O)(=O)c1ccccc1` reads -17%. Turning to `O=C(Nc1cccnc1)c1ccc(COc2cc(Cl)ccc2Cl)o1`, the activity increase over dofetilide control, less the hit threshold was 0% (active). Regarding `Cc1ccc(NC(=O)c2cc(-c3ccc4c(c3)OCO4)on2)cc1`, the activity increase over dofetilide control, less the hit threshold is -6%. Turning to `O=C(N/N=C/c1ccc2cccc(OCc3ccccc3)c2n1)c1ccc(Br)cc1`, the activity increase over dofetilide control, less the hit threshold was -9%.

Take `CCC(C)c1ccccc1NC(=O)C(C)NCCN(C)C` (stereo not given): the activity increase over dofetilide control, less the hit threshold was -13%. The result for `COc1ccccc1C(=O)NC(=S)NNC(=O)c1sc2ccccc2c1Cl` reads -18%. The result for `CC(C)N1CC(C(=O)Nc2ccc(Cl)c(Cl)c2)CC1=O` (stereo not given) reads -8%. In the case of `CC(C)(C)c1ccc(C(=O)NC(=S)N2CCCC2)cc1`, the activity increase over dofetilide control, less the hit threshold was -6%. The result for `Cc1ccc(-n2ccc(=O)c(C(=O)Nc3ccc(S(=O)(=O)Nc4nccs4)cc3)n2)cc1` reads -3%; that for `O=C(O)c1cccc(C(=O)Nc2cccc(NC(=O)C3CCCO3)c2)c1` (stereo not given), -14%. The result for `O=C(O)/C=C/C(=O)Nc1ccc(OC(F)(F)F)cc1` reads -3%; that for `C/C(N)=C(/C#N)C(=O)COC(=O)C1CCC(C(C)(C)C)CC1` (stereo not given), -7%; that for `CCCn1c(=S)[nH]c2ccc(C(F)(F)F)cc21`, -3%.

As for `CCn1ccnc1CN1CCCC(CO)(Cc2cccc(OC)c2)C1` (stereo not given), the activity increase over dofetilide control, less the hit threshold is -11%.

Turning to `O=C(N=C1SC2CS(=O)(=O)CC2N1c1cccc(Cl)c1Cl)C1CCCO1` (stereo not given), the activity increase over dofetilide control, less the hit threshold was -15%. The figure for `Cc1cc(S(=O)(=O)Nc2ccc(C(=O)N3CCN(C(=O)c4ccco4)CC3)cc2)ccc1F` is -13%; for `C=CCNC(=O)c1onc(CSc2ccc(OC)cc2)c1C(=O)O` it is -11%. Regarding `O=C(OCc1ccc(F)cc1)c1cc(S(=O)(=O)N2CCCCC2)ccc1N1CCOCC1`, the activity increase over dofetilide control, less the hit threshold was -21%. Take `O=C(CN1CCCCCC1)Nc1ccc(Oc2ccccc2)cc1`: the activity increase over dofetilide control, less the hit threshold is -10%.

`Cc1cc([N+](=O)[O-])nn1CC(=O)Nc1ccc(Cl)cn1`: the activity increase over dofetilide control, less the hit threshold was -12%. The figure for `S=C(Nc1ccc(Cl)cc1)c1nc2ccccc2s1` is 46% (active); for `COc1ccc(Cl)cc1C(=O)Nc1cccnc1Cl` it is -8%. On to `O=C(c1ccco1)N(c1ccccn1)c1ccccn1`, for which the activity increase over dofetilide control, less the hit threshold was -13%. As to `O=C(Nc1ccccc1)O/N=C/c1ccncc1`, the activity increase over dofetilide control, less the hit threshold was -7%.

For `COc1cc(Cl)c(C)cc1NC(=O)CSc1sc2c(O)cc(=O)[nH]c2c1C#N`, the activity increase over dofetilide control, less the hit threshold was 1% (active). The figure for `COc1ccc(OC)c(S(=O)(=O)NCc2cn3cccc(C)c3n2)c1` is -17%; for `Nc1nc(Br)c2c(F)cccc2c1-c1ccc(Cl)cc1` it is -6%.

As to `CN(C(=O)c1ccc(Cl)c(S(=O)(=O)N2CCOCC2)c1)c1ccccc1C(=O)O`, the activity increase over dofetilide control, less the hit threshold is 7% (active). As for `COc1ccc(NC(=O)c2ccc(NC3=NC4CS(=O)(=O)CC4S3)cc2)cc1` (stereo not given), the activity increase over dofetilide control, less the hit threshold is -17%.

Take `Oc1c(N=NC(=S)Nc2ccccc2F)c2ccccc2n1Cc1ccccc1`: the activity increase over dofetilide control, less the hit threshold is 36% (active). The result for `O=C(NC(=S)N1CCN(Cc2ccc3c(c2)OCO3)CC1)c1cccc(Br)c1` reads 48% (active). The figure for `Cc1ccc(CNC(=O)CCc2ccc(S(=O)(=O)NCC(C)C)cc2)cc1` is -8%. The result for `CCC(=O)Nc1nnc(-c2ccccn2)o1` reads -17%; that for `CC(=O)C1C(=O)c2c(cccc2[N+](=O)[O-])C1=Nc1ccccc1C` (stereo not given), -20%. For `CCN(Cc1ccc(OC)c(F)c1)C(=O)C1CCCO1` (stereo not given), the activity increase over dofetilide control, less the hit threshold was -3%. The figure for `CCc1cccc2c1NC(=O)C2(O)CC(=O)c1cccs1` (stereo not given) is -11%; for `Cc1cc(=O)oc2cc(OC(C(=O)O)c3ccccc3)ccc12` (stereo not given) it is -19%; for `CCOC(=O)NC(=S)Nc1ccc(C(C)(C)C)cc1Br` it is 23% (active). The result for `COc1ccc(C(=O)CC(=O)C(=O)Nc2ccc(C)cc2Cl)cc1` reads 35% (active). The figure for `COCCCNC(=O)CC(NS(=O)(=O)c1ccc(F)cc1)c1ccc(OC)cc1` (stereo not given) is -1%; for `CN(C)c1ccc(C(CNS(=O)(=O)c2ccc([N+](=O)[O-])cc2)N2CCCC2)cc1` (stereo not given) it is -24%; for `N#Cc1cc(-c2ccccc2)nnc1Oc1ccccc1` it is -1%. As for `COC(=O)Cn1c(=O)c(=O)n(CC(=O)OC)c2ccccc21`, the activity increase over dofetilide control, less the hit threshold is -15%.

As for `COc1ccc(NC(=O)c2cc(S(=O)(=O)N3CCOCC3)ccc2N2CCOCC2)cc1`, the activity increase over dofetilide control, less the hit threshold was -16%. The figure for `CCSc1nc(=S)cc(C)[nH]1` is 49% (active); for `S=C(N/N=C/c1ccccc1Cl)Nc1cccc(Cl)c1Cl` it is 23% (active); for `CCOC(=O)c1sc(=S)n2c1[nH]c(=O)c1ccc(C(=O)OC)cc12` it is 51% (active). In the case of `CCOC(=O)C(=CNc1cccc(C)n1)C(=O)OCC`, the activity increase over dofetilide control, less the hit threshold is 5% (active). The figure for `Cc1cc(OCCN2CCCCCC2)ccc1[N+](=O)[O-]` is -3%; for `Nc1nonc1-n1nnc(C(=O)N/N=C/c2cccc(Cl)c2Cl)c1CN1CCCC1` it is 5% (active); for `COc1ccc(CCNC(=O)C2CCCN(S(C)(=O)=O)C2)cc1` (stereo not given) it is -15%. In the case of `CCOC(=O)c1sc2ncnc(NCc3ccco3)c2c1C`, the activity increase over dofetilide control, less the hit threshold is 34% (active). The result for `O=C1C=C(Nc2cccc3cccnc23)c2ccccc2C1=O` reads -5%. With `O=c1[nH]c(=O)n(CCc2ccc(F)cc2)c(O)c1C=NCc1ccc2c(c1)OCO2`, the activity increase over dofetilide control, less the hit threshold was -26%.

For `Nn1c(SCC(=O)Nc2ccc(F)cc2)nnc1C1CCCCC1`, the activity increase over dofetilide control, less the hit threshold is -24%.
